Our source for the max response, Potency and outcome values is PubChem BioAssay (NCATS).

One assay deals with CRL-7250. In words: Cytotoxic Profiling of Annotated Libraries Using Quantitative High-Throughput Screening (AID 1296008). Note: nearly all actives have a fitted effect of over 60% in size. Note: potency is the fitted concentration of half-maximal effect. To be noted: Five cell lines viability, CellTiter-Glo ATP luminescence, 48-72 h; max response: active compounds read low. The procedure, abridged:
(§1)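 Cells exposed to compounds for 48 or 72 hr at 37 degrees Celsius. Viability read as ATP-coupled luminescence with CellTiter-Glo after 10 min at room temperature.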
On the technique in general: Cellular ATP, detected with luciferase, serves as a proxy for viable cell number.

A further assay concerns HEK293. The description is as above. Particulars: Five cell lines viability, CellTiter-Glo ATP luminescence, 48-72 h; max response: active compounds read low. The procedure, abridged: as §1
The subject of assay [1] is HaCat. Described as above. To be noted: Five cell lines viability, CellTiter-Glo ATP luminescence, 48-72 h; max response: active compounds read low. The procedure, abridged:
as §1

Assay [2] deals with NIH3T3. The assay is described as above. To be noted: Five cell lines viability, CellTiter-Glo ATP luminescence, 48-72 h; max response: active compounds read low. The procedure, abridged:
as §1

In assay [3] the test system is HACAT. In words: qHTS assay to identify novel small-molecules to repurpose for Merkel cell carcinoma treatment (AID 1296009). Note: nearly all actives have a fitted effect of over 60% in size. Note: potency is the fitted concentration of half-maximal effect. To be noted: MCC and control cell lines, CellTiter-Glo viability, 72 h; at 44.8 µM (top of the series) unless noted. The procedure, abridged: (§2)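 Cells were treated for 72 hr at 37 degree celsius with compounds in 8- or 11-point dose response. Viability was read by CellTiter-Glo luminescence, normalized to no-cell (cytotoxicity) and DMSO controls.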
(Quantitative high-throughput screening tests each substance at several concentrations.)

The subject of the next assay is MCC-13. The description is as above. Particulars: MCC and control cell lines, CellTiter-Glo viability, 72 h; series mostly up to 46 µM. In outline: as §2
A further assay concerns MKL-1. The assay is described as above. To be noted: MCC and control cell lines, CellTiter-Glo viability, 72 h; series mostly up to 46 µM. The procedure, abridged:
as §2

The subject of assay [4] is NIH3T3. Described as above. To be noted: MCC and control cell lines, CellTiter-Glo viability, 72 h; at 44.8 µM (top of the series) unless noted. The procedure, abridged:
as §2

A further assay deals with UISO. The assay is described as above. Particulars: MCC and control cell lines, CellTiter-Glo viability, 72 h; series mostly up to 46 µM. In outline: as §2
In a further assay the test system is WaGa. The assay is described as above. Particulars: MCC and control cell lines, CellTiter-Glo viability, 72 h; series mostly up to 46 µM. The procedure, abridged:
as §2

A further assay has as its system KB-3-1. Put plainly: Cytotoxic Profiling of Annotated Libraries Using Quantitative High-Throughput Screening (AID 1296008). Note: nearly all actives have a fitted effect of over 60% in size. Note: potency is the fitted concentration of half-maximal effect. To be noted: Five cell lines viability, CellTiter-Glo ATP luminescence, 48-72 h; max response: active compounds read low. The procedure, abridged: as §1
For another assay, the system named is HEK293T. In words: qHTS assay to identify novel small-molecules to repurpose for Merkel cell carcinoma treatment (AID 1296009). Note: nearly all actives have a fitted effect of over 60% in size. Note: potency is the fitted concentration of half-maximal effect. Particulars: MCC and control cell lines, CellTiter-Glo viability, 72 h; at 44.8 µM (top of the series). The procedure, abridged: as §2
The test system of another assay is MCC-26. The assay is described as above. Particulars: MCC and control cell lines, CellTiter-Glo viability, 72 h; series mostly up to 46 µM. In outline: as §2
For another assay, the system named is MKL-2. The assay is described as above. To be noted: MCC and control cell lines, CellTiter-Glo viability, 72 h; series mostly up to 46 µM. The procedure, abridged: as §2
A further assay relates to C33A. In words: Primary qHTS to identify gynecologic anti-cancer compounds using libraries of approved drugs and bioactive compounds (AID 1345084). Note: nearly all actives have a fitted effect of over 55% in size. To be noted: Gynecologic cancer cell panel viability, ATPlite luminescence, 48 h; series mostly up to 57.5 µM. The procedure, abridged: (§3)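 ATP-based viability (ATPlite), 1,000 cells/well, 16 h pre-incubation, 48 h compound at 37 C, 5% CO2, 15 min RT before read.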

The test system of another assay is CAOV3. Described as above. To be noted: Gynecologic cancer cell panel viability, ATPlite luminescence, 48 h; series mostly up to 57.5 µM. The procedure, abridged: as §3
For the next assay, the system named is CASKI. The assay is described as above. Particulars: Gynecologic cancer cell panel viability, ATPlite luminescence, 48 h; series mostly up to 57.5 µM. In outline:
as §3

Values joined by “and” are separate entries in the source; they are usually repeats but may differ in a detail not shown here. Identical values can stand only once. Inconclusive results are not listed. A number with no mark means an inactive call. Active and inactive are the calls of the source. Calls come from the whole dose curve; as a rule, active = well fitted curve in the direction sought with a large enough effect; inconclusive = small, poorly fitted or top-dose-only effect, or another doubt; inactive = no such curve, though single readings can be large; an effect the other way counts as inactive or inconclusive.
% is set by controls: 0 for no effect and ±100 for the full control effect.

For the compound `CCNc1cc(NC2CCC(O)CC2)nc(Nc2ccc3c(ccn3Cc3ccccc3)c2)n1` (stereo not given), the max response in the assay with CRL-7250 is 1.87%. In the assay on HEK293, the Potency is 20.9 µM (active). Moreover, the result in the assay with HaCat [1], with NIH3T3 [2], in the assay on HACAT [3] and in the assay on NIH3T3 [4] was inactive. Further, the Potency entry in the assay with MCC-13, in the assay with MKL-1, with UISO and in the assay with WaGa was “inactive” throughout.
Regarding `O=c1cc(-c2cccc3c2Sc2ccccc2S3)oc(N2CCOCC2)c1`, the compound was classed as inactive in the assay on CRL-7250, in the assay on HEK293, with KB-3-1, in the assay on HEK293T and with NIH3T3 [4]. Besides, in the assay with HaCat [1], the max response was -21.6%. Besides, the Potency result with MCC-13, in the assay with MCC-26, in the assay with MKL-1, in the assay on MKL-2, in the assay on UISO and in the assay on WaGa was “inactive” each time.
Consider `CC1CCC(C(=O)N(c2cc(C#CC(C)(C)C)sc2C(=O)O)C2CCC(O)CC2)CC1` (stereo not given), for which the max response is -4.19% and 3.8% in the assay with CRL-7250; -1.31% in the assay on HEK293; -8.44% and -2.14% in the assay on KB-3-1. For the same compound, the outcome in the assay on HaCat [1], in the assay on HACAT [3] and in the assay on NIH3T3 [4] was inactive. For the same compound, the Potency result in the assay with MCC-13, in the assay with MCC-26, in the assay with MKL-1, with MKL-2, in the assay on UISO and in the assay with WaGa was “inactive” throughout. For the same compound, the Potency result with C33A and with CAOV3 was “inactive” each time.
With `O=C1C[C@@H](c2ccc(O)cc2)Oc2cc(O)cc(O)c21`, the max response in the assay on CRL-7250 is -1.31%; with HEK293 it was -0.968%; in the assay with HaCat [1] it was 2.46%; with KB-3-1, 7.82%. Also, the Potency entry with MCC-13, in the assay with MCC-26, in the assay with MKL-1, in the assay on MKL-2, in the assay on UISO and in the assay with WaGa was “inactive” each time.
On to `COC(=O)C1=CO[C@@H](O)[C@@H]2C(CO)=CC[C@@H]12`, for which the max response in the assay on CRL-7250 was 0.508%; in the assay with HEK293, 4.92%; with HaCat [1], 3.95%; in the assay on KB-3-1, -1.15%. Also, the Potency result in the assay on MCC-13 and in the assay on MCC-26 was “inactive” throughout. Moreover, the Potency with MKL-2 is 9.35 µM (active). In the assay with NIH3T3 [4], the compound was called inactive.
Take `O=C(O)CCC1CCC(c2cc(F)ccc2F)(S(=O)(=O)c2ccc(Cl)cc2)CC1` (stereo not given): the outcome with CRL-7250, in the assay with HaCat [1], in the assay with KB-3-1 and with HACAT [3] was inactive. The max response in the assay with HEK293 is -15.1%. Moreover, the Potency result with MCC-13, with MCC-26, in the assay with MKL-1 and in the assay with UISO was “inactive” throughout.
For `Nc1ncnc2c1ncn2[C@@H]1O[C@H](CO)C[C@@H]1O`, the max response is -11.4% in the assay on CRL-7250, -3.58% in the assay with HEK293 and -0.663% with HaCat [1]. Moreover, the result in the assay on KB-3-1 was inactive. Also, the Potency entry with MCC-13, in the assay with MCC-26, in the assay with MKL-1, with MKL-2 and in the assay on UISO was “inactive” in each case. For the same compound, in the assay with WaGa, the Potency is 14.8 µM (active).
In the case of `NC(=O)c1cccc(-c2cc(Nc3ccc(OC(F)(F)F)cc3)ncn2)c1`, the max response was -7.69% and -0.175% with CRL-7250; -13.5% in the assay with KB-3-1; 0.478% and -10.9% in the assay with NIH3T3 [2]. Besides, the outcome in the assay with HaCat [1] and in the assay on HACAT [3] was inactive. The Potency entry in the assay on MCC-13, in the assay with MCC-26, with MKL-1, with C33A, in the assay on CAOV3 and with CASKI was “inactive” each time.
On to `CC[C@H]1OC(=O)[C@H](C)[C@@H](O[C@H]2C[C@@](C)(OC)[C@@H](O)[C@H](C)O2)[C@H](C)[C@@H](O[C@@H]2O[C@H](C)C[C@H](N(C)C)[C@@H]2O)[C@](C)(O)C[C@@H](C)CN(C)[C@H](C)[C@@H](O)[C@]1(C)O`, for which the compound was called inactive in the assay with CRL-7250, with HaCat [1], with KB-3-1, in the assay with NIH3T3 [2], in the assay on HACAT [3] and in the assay on NIH3T3 [4]. Also, the Potency result with MCC-13, in the assay with MCC-26, in the assay on MKL-1, in the assay on UISO and in the assay on WaGa was “inactive” in each case.
